Compounds without any hit were thinned out: in the full panel of roughly 79,000, 15% have a hit. Activity calls are given as the source filed them. Rule as the data show it: active = growth inhibition above about 70%; inactive = the rest.
Columns and labels:
[1] = NCI Yeast Anticancer Drug Screen. Data for the rad52 strain (AID 147);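 also: 0% = growth of vehicle-treated control cultures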; conditions: S. cerevisiae rad52 mutant growth inhibition, active compounds read high
In short: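 Compounds are applied to a genetically defined yeast strain lacking normal DNA damage repair, and inhibition of growth is expressed relative to cultures given vehicle only.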

[2] = NCI Yeast Anticancer Drug Screen. Data for the wt1 strain (AID 149);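 also: 0% = growth of vehicle-treated wt1 cultures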; conditions: S. cerevisiae wt1 strain (SPY 50644) growth inhibition, active compounds read high
In short: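 The wt1 strain was treated with compounds, and growth was compared with vehicle-treated cultures to give inhibition.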

[3] = NCI Yeast Anticancer Drug Screen. Data for the rad50EPP+ strain (AID 151);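 also: 0% = growth of vehicle-treated control cultures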; conditions: S. cerevisiae rad50 mutant strain, active compounds read high
In short: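 Compounds were applied to the rad50EPP+ yeast strain, which bears a defined DNA repair alteration, and growth inhibition was determined relative to vehicle-treated cultures.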

[4] = NCI Yeast Anticancer Drug Screen. Data for the mgt1 strain (AID 153); conditions: S. cerevisiae mgt1 mutant growth inhibition, active compounds read high
In short: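 Strain: mgt1 yeast, one of a set carrying defined DNA damage repair or cell cycle control alterations. Compound-treated growth compared with vehicle.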

[5] = NCI Yeast Anticancer Drug Screen. Data for the rad50 strain (AID 155);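 also: 0% = growth of vehicle-only cultures of the same strain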; conditions: S. cerevisiae rad50 strain growth inhibition, active compounds read high
In short: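 Cells are treated with compound, grown, and their growth is then scored against vehicle-only cultures of the same repair-deficient yeast strain.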

[6] = NCI Yeast Anticancer Drug Screen. Data for the mec2-1 strain (AID 157); conditions: S. cerevisiae mec2-1 strain, active compounds read high
In short: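 Strain: mec2-1 (DNA repair/cell cycle alteration). Compound exposure, then growth measured; inhibition expressed relative to vehicle.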

[7] = NCI Yeast Anticancer Drug Screen. Data for the rad14 strain (AID 159);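 also: 0% = growth of vehicle-treated control cultures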; conditions: S. cerevisiae rad14 strain growth inhibition, active compounds read high
In short: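 Readout: yeast growth inhibition, referenced to vehicle-only cultures. Strain bears a defined alteration in DNA damage repair.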

[8] = NCI Yeast Anticancer Drug Screen. Data for the sgs1 mgt1 strain (AID 161);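 also: 0% = growth of cultures given vehicle only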; conditions: S. cerevisiae sgs1 mgt1 strain, active compounds read high
In short: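 Inhibition of yeast growth, normalised to vehicle-treated controls, is reported for a strain bearing genetic alterations in DNA damage repair.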

[9] = NCI Yeast Anticancer Drug Screen. Data for the cln2 rad14 strain (AID 165);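 also: 0% = growth equal to vehicle treated cultures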; conditions: S. cerevisiae cln2 rad14 strain, active compounds read high
In short: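 Compounds are applied to the cln2 rad14 yeast strain, and growth is then compared with that of vehicle-treated cultures to give inhibition.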

[10] = NCI Yeast Anticancer Drug Screen. Data for the bub3 strain (AID 167); conditions: S. cerevisiae bub3 mutant strain, active compounds read high
In short: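 Part of a panel of yeast mutants defective in DNA damage repair or cell cycle regulation. Each strain is grown with compound, and inhibition is calculated relative to solvent-treated cultures.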

[11] = NCI Yeast Anticancer Drug Screen. Data for the wt2 strain (AID 169);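 also: 0% = growth of vehicle-treated yeast cultures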; conditions: S. cerevisiae wt2 strain growth inhibition, active compounds read high
In short: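 This strain belongs to a panel of yeast strains with defined genetic alterations in DNA damage repair or cell cycle control. Compounds are applied, and growth inhibition is measured against vehicle-treated cultures.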

[12] = NCI Yeast Anticancer Drug Screen. Data for the sgs1 strain (AID 173);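 also: 0% = growth of vehicle-only control cultures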; conditions: S. cerevisiae sgs1 mutant, active compounds read high
In short: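 Growth of a yeast strain bearing a defined genetic alteration is measured after compound treatment. Inhibition is expressed relative to vehicle-only controls.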

[13] = NCI Yeast Anticancer Drug Screen. Data for the mlh1 rad18 strain (AID 175); conditions: S. cerevisiae mlh1 rad18 strain growth inhibition, active compounds read high
In short: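 Read-out is yeast growth inhibition, calculated against vehicle-only controls. The compound was applied to a strain engineered with DNA damage repair alterations.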

[14] = NCI Yeast Anticancer Drug Screen. Data for the rad18 strain (AID 177); conditions: S. cerevisiae rad18 mutant growth inhibition, active compounds read high
In short: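 Growth of the mutant yeast strain after compound exposure, normalised to vehicle-only cultures.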

[15] = NCI Yeast Anticancer Drug Screen. Data for the CLN2oe strain (AID 163);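 also: 0% = growth of vehicle-only control cultures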; conditions: S. cerevisiae CLN2oe strain, active compounds read high
In short: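 Growth of a genetically modified yeast strain is measured after compound exposure and compared with cultures given vehicle alone.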

[16] = NCI Yeast Anticancer Drug Screen. Data for the mlh1 strain (AID 171);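 also: 0% = growth of vehicle-treated control cultures of the same strain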; conditions: S. cerevisiae mlh1 strain growth inhibition, active compounds read high
In short: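 Growth of the mutant yeast strain after compound exposure, expressed as inhibition relative to vehicle-only controls.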

[17] = at 5.0 µM (retest, dose inferred, filed as 0.5)
[18] = at 50.0 µM (retest, dose inferred, filed as 5.0)

Measured: growth inhibition

COc1ccc([N+](=O)[O-])c2c(NCCCN(C)C)c3ccccc3nc12
active: [1]; at 33.0 µM 72% | [1]; at 100.0 µM 89% | [5]; [18] 90% | [5]; at 100.0 µM 71% | [6]; [18] 99% | [6]; at 100.0 µM 85% | [7]; at 33.0 µM 80% | [7]; at 100.0 µM 94% | [8]; [18] 79% | [9]; [18] 98% | [10]; [17] 91% | [10]; [18] 100% | [12]; at 33.0 µM 83% | [12]; at 100.0 µM 90% | [13]; [18] 98% | [14]; at 3.7 µM 82% | [14]; at 11.0 µM 90% | [14]; at 33.0 µM 93% | [14]; at 100.0 µM 95%
inactive: [1]; at 1.2 µM 15% | [1]; at 3.7 µM 30% | [1]; at 11.0 µM 58% | [2]; at 1.2 µM 1% | [2]; at 3.7 µM 1% | [2]; at 11.0 µM 3% | [2]; at 33.0 µM 9% | [2]; at 100.0 µM 23% | [3]; at 1.2 µM -3% | [3]; at 3.7 µM 3% | [3]; at 11.0 µM 13% | [3]; at 33.0 µM 22% | [3]; at 100.0 µM 45% | [4]; at 1.2 µM 2% | [4]; at 3.7 µM 2% | [4]; at 11.0 µM 6% | [4]; at 33.0 µM 10% | [4]; at 100.0 µM 42% | [5]; at 1.2 µM 5% | [5]; at 3.7 µM -1% | [5]; [17] 16% | [5]; at 11.0 µM 11% | [5]; at 33.0 µM 50% | [5]; at 50.0 µM 49.1% | [6]; at 1.2 µM 4% | [6]; at 3.7 µM 4% | [6]; [17] -3% | [6]; at 11.0 µM 12% | [6]; at 33.0 µM 47% | [6]; at 50.0 µM 12.9% | [7]; at 1.2 µM 4% | [7]; at 3.7 µM 10% | [7]; at 11.0 µM 29% | [8]; [17] 5% | [8]; at 50.0 µM 46.8% | [9]; [17] 42% | [9]; at 50.0 µM 66.2% | [10]; at 1.2 µM -2% | [10]; at 3.7 µM -2% | [10]; at 11.0 µM -4% | [10]; at 33.0 µM 1% | [10]; at 50.0 µM -29% | [10]; at 100.0 µM 9% | [11]; at 1.2 µM 1% | [11]; at 3.7 µM 2% | [11]; at 11.0 µM 5% | [11]; at 33.0 µM 17% | [11]; at 100.0 µM 38% | [12]; at 1.2 µM 12% | [12]; at 3.7 µM 31% | [12]; at 11.0 µM 56% | [13]; [17] 7% | [13]; at 50.0 µM 68.5% | [14]; at 1.2 µM 62%

CCC(C)(C)c1ccc(Oc2cccc(C(=O)O)c2)cc1
inactive: [1]; at 1.2 µM -2% | [1]; at 3.7 µM -1% | [1]; at 11.0 µM 17% | [1]; at 33.0 µM 59% | [1]; at 100.0 µM 68% | [2]; at 1.2 µM -1% | [2]; at 3.7 µM -3% | [2]; at 11.0 µM 12% | [2]; at 33.0 µM 49% | [2]; at 100.0 µM 59% | [3]; at 1.2 µM 8% | [3]; at 3.7 µM 18% | [3]; at 11.0 µM 25% | [3]; at 33.0 µM 42% | [3]; at 100.0 µM 56% | [5]; at 1.2 µM 2% | [5]; at 3.7 µM -1% | [5]; [17] -2% | [5]; at 11.0 µM 25% | [5]; at 33.0 µM 55% | [5]; [18] 44% | [6]; at 1.2 µM -1% | [6]; at 3.7 µM 2% | [6]; [17] 19% | [6]; at 11.0 µM 25% | [6]; [18] 48% | [7]; at 1.2 µM -6% | [7]; at 3.7 µM -14% | [7]; at 11.0 µM 2% | [7]; at 33.0 µM 54% | [8]; [17] -1% | [8]; [18] 9% | [8]; at 50.0 µM 58.2% | [15]; at 1.2 µM -4% | [15]; at 3.7 µM -4% | [15]; at 11.0 µM 24% | [9]; [17] -27% | [9]; [18] 30% | [10]; at 1.2 µM -8% | [10]; at 3.7 µM -2% | [10]; [17] -17% | [10]; at 11.0 µM 23% | [10]; at 33.0 µM 68% | [10]; [18] 32% | [11]; at 1.2 µM -4% | [11]; at 3.7 µM -4% | [11]; at 11.0 µM 7% | [11]; at 33.0 µM 46% | [11]; at 100.0 µM 62% | [16]; at 1.2 µM 1% | [16]; at 3.7 µM -1% | [16]; at 11.0 µM 14% | [16]; at 33.0 µM 31% | [12]; at 1.2 µM 6% | [12]; at 3.7 µM 10% | [12]; at 11.0 µM 28% | [12]; at 33.0 µM 54% | [12]; at 100.0 µM 68% | [13]; [17] 10% | [13]; [18] 36% | [14]; at 1.2 µM 8% | [14]; at 3.7 µM 3% | [14]; at 11.0 µM 17% | [14]; at 33.0 µM 49% | [14]; at 100.0 µM 69%
active: [5]; at 50.0 µM 72.1% | [5]; at 100.0 µM 71% | [6]; at 33.0 µM 70% | [6]; at 50.0 µM 78.8% | [6]; at 100.0 µM 96% | [7]; at 100.0 µM 72% | [15]; at 33.0 µM 84% | [15]; at 100.0 µM 84% | [9]; at 50.0 µM 88% | [10]; at 50.0 µM 71.8% | [10]; at 100.0 µM 84% | [16]; at 100.0 µM 96% | [13]; at 50.0 µM 86.7%

Cc1cc(O)c(C(C)C)cc1C1(c2cc(C(C)C)c(O)cc2C)OC(=O)c2ccccc21
active: [5]; [18] 98% | [5]; at 50.0 µM 94.1% | [6]; [18] 98% | [6]; at 50.0 µM 91.7% | [8]; [18] 98% | [8]; at 50.0 µM 82% | [9]; [18] 97% | [9]; at 50.0 µM 97% | [10]; [18] 98% | [10]; at 50.0 µM 91.1%
inactive: [1]; at 1.2 µM -4% | [1]; at 3.7 µM -3% | [1]; at 11.0 µM -5% | [1]; at 33.0 µM -3% | [1]; at 100.0 µM 34% | [2]; at 1.2 µM 2% | [2]; at 3.7 µM 2% | [2]; at 11.0 µM 5% | [2]; at 33.0 µM 1% | [2]; at 100.0 µM 20% | [3]; at 1.2 µM 0% | [3]; at 3.7 µM -1% | [3]; at 11.0 µM 0% | [3]; at 33.0 µM 0% | [3]; at 100.0 µM 0% | [4]; at 1.2 µM -1% | [4]; at 3.7 µM -1% | [4]; at 11.0 µM -2% | [4]; at 33.0 µM -3% | [4]; at 100.0 µM 18% | [5]; at 1.2 µM 3% | [5]; at 3.7 µM 0% | [5]; [17] 17% | [5]; at 11.0 µM 10% | [5]; at 33.0 µM 1% | [5]; at 100.0 µM 36% | [6]; at 1.2 µM 2% | [6]; at 3.7 µM 2% | [6]; [17] 0% | [6]; at 11.0 µM 1% | [6]; at 33.0 µM 4% | [6]; at 100.0 µM 29% | [8]; [17] 16% | [15]; at 1.2 µM -3% | [15]; at 3.7 µM -2% | [15]; at 11.0 µM -6% | [15]; at 33.0 µM -5% | [15]; at 100.0 µM 12% | [9]; [17] 51% | [10]; at 1.2 µM -2% | [10]; at 3.7 µM 1% | [10]; [17] -12% | [10]; at 11.0 µM -34% | [10]; at 33.0 µM 16% | [10]; at 100.0 µM 24% | [11]; at 1.2 µM -2% | [11]; at 3.7 µM -4% | [11]; at 11.0 µM -3% | [11]; at 33.0 µM -3% | [11]; at 100.0 µM 31%

Source: PubChem BioAssay (NCI)
